The results in this text go back to ChEMBL document CHEMBL3988442, “University of Dundee, Small-Polar-MMV Screening Library” (2021).

Out of some 65,000 compounds screened, about 65 (0.1%) showed an effect of 50% or more. For the sample, strong results were picked, then their nearest neighbours and some compounds at random.

For this assay, the target named is Tryptophan--tRNA ligase (Mycobacterium tuberculosis (strain ATCC 25618 / H37Rv)) (UniProt P9WFT3). Put plainly: Biochemical assay for Mt-TrpRS. Format: functional. Also noted: scale not given: direction of the effect not stated beside the values. Particulars: 10 µM.
Chain of Tryptophan--tRNA ligase (Mycobacterium tuberculosis (strain ATCC 25618 / H37Rv)) (P9WFT3 whole entry): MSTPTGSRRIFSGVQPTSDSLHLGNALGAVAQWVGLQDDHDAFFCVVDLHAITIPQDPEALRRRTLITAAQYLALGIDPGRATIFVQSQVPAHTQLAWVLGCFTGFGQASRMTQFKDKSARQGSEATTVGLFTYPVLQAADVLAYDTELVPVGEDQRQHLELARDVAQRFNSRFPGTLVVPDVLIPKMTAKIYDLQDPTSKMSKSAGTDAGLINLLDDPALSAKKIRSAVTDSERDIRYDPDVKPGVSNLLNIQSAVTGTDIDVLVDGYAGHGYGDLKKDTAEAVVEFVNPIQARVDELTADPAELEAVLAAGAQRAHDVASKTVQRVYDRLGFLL
As to `Cc1ccc(O)c(CNc2cccc(OCCF)c2)n1`, the Percent Effect came to -4.08%.

Turning to `CCC(CC)c1nnc(NC(=O)NC(C)Cn2cccn2)s1` (configuration not stated), the Percent Effect was found to be 69.6%.

As to `CCS(=O)(=O)NCCCNCc1c(C)nn(C)c1N(C)C`, the Percent Effect was determined as 51.9%.

Regarding `CN(C)C(=O)CN1C[C@@H]2CC[C@H](C1)N(Cc1c(F)cccc1Cl)C2`, the Percent Effect is 2.26%.

Consider `COCCN1CCC(NCc2cc(F)ccc2F)C1` (configuration not stated), for which the Percent Effect worked out at 12.2%.

For the molecule `CN(CC(=O)Nc1ccncc1)C1CCCN(c2cccnn2)C1` (configuration not stated), the Percent Effect amounted to -2.13%.

Regarding `CCc1cnc(N2C[C@H]3C[C@H](C(=O)NCC(C)C)[C@@H](C2)O3)nc1`, the Percent Effect stood at 1.95%.

In the case of `Cc1nc(C)c(CNC[C@@]2(COc3cccnc3)C[C@@H](O)[C@@H](O)C2)s1`, the Percent Effect stood at -10.4%.

For the molecule `CC(C)(C)c1nc(CN2CCC(c3ccnn3CCO)CC2)no1`, the Percent Effect stood at 23.6%.

On to `CCS(=O)(=O)N1C[C@@H](OCc2ccccn2)[C@@H]2OCCC[C@@H]21`, for which the Percent Effect is 4.01%.

As for `Cc1oncc1C(=O)N1C[C@H]2CCCC(N(C)Cc3cccs3)[C@H]2C1` (some centres not stated), the Percent Effect is 0.971%.

As for `N#Cc1cn[nH]c1NCc1cc(Cl)cc(Cl)c1O`, the Percent Effect is 8.64%.

As for `O=C(NCC1=CCCCC1)C(c1cccnc1)N1CCOCC1` (configuration not stated), the Percent Effect is -0.187%.

For `CCn1c(SC)nnc1C1CCN(C(=O)N2CCCC2)CC1`, the Percent Effect was -3%.

Take `CC(C)c1cc(C(=O)N2CCN(CC3CC3)[C@@H]3CS(=O)(=O)C[C@@H]32)no1`: the Percent Effect is -4.85%.

Consider `C=Cn1ncc(CN2CCC(c3ncc(Cl)cc3S(C)(=O)=O)CC2)c1C`, for which the Percent Effect came out at 67.3%.

Turning to `c1cncc(CN2CCO[C@H]3[C@H](OCCN4CCCC4)CC[C@@H]32)c1`, the Percent Effect worked out at 2.57%.

As to `O=C(c1ccno1)N1CCN2C(=O)N(Cc3ccc(F)cc3)C[C@H]2C1`, the Percent Effect was 0.0753%.

With `CN(C)c1ncccc1CNC(=O)N1CCCC1CN1CCCC1` (configuration not stated), the Percent Effect was 67.8%.

Regarding `COc1ccc(Cc2nnc(NC(=O)C3CC34CCC4)s2)cc1OC` (configuration not stated), the Percent Effect is 1.5%.

With `c1ccc(O[C@@H]2CC[C@H]3[C@H]2OCCN3Cc2ccsc2)nc1`, the Percent Effect turned out to be 8.46%.

For `Cc1ncoc1C(=O)N1C[C@H]2CCC[C@@]2(COCc2cccnc2)C1`, the Percent Effect turned out to be 1.59%.

For the molecule `Cn1nc(C#N)c2c1CN(C(=O)c1ccnnc1)CCC2`, the Percent Effect was determined as 4.65%.

For `Cc1cnn(CC2CCCN2Cc2nnc(C(C)C)o2)c1` (configuration not stated), the Percent Effect worked out at 60.5%.

As to `CSC1=Nc2c(cnn2-c2cccc(Cl)c2)C2=NCCCN12`, the Percent Effect was 1.3%.

Consider `COc1c(CNC2CCCN(c3ncccn3)C2)c(C(C)C)nn1C` (configuration not stated), for which the Percent Effect stood at 67.7%.

As to `O=C(CC1CC1)N1CCC2(CC1)C(=O)NCCN2Cc1ccccc1`, the Percent Effect was 54.2%.

On to `CCCC(=O)N(C)C(c1cccc(F)c1)c1ccccn1` (configuration not stated), for which the Percent Effect was -2.61%.

On to `Cc1cccc(C)c1OCCC(=O)N1CCC(c2nncn2C)CC1`, for which the Percent Effect was 3.92%.

As to `CNC(=O)[C@@H]1COC[C@H]2CN(C(=O)c3cccc(OC)c3)C[C@H]21`, the Percent Effect was 1.06%.

Consider `C=Cn1cc(CN2CCC(c3ncc(Cl)cc3S(C)(=O)=O)CC2)c(C)n1`, for which the Percent Effect is -5.42%.

As for `O=C(c1ccc(F)c(F)c1)N1C[C@H]2CNC[C@H]2C1`, the Percent Effect was -6.39%.
